In the library only some 12% were active in any assay of this set; here they are far more common.
HP1b chromo inh: inhibitors of HP1-beta chromodomain binding to methylated histone tails; P83916; AlphaScreen HP1-beta / biotin-H3K9me3 peptide binding; Potency, µM (titrated, usually from 114 µM), for the others: at the highest dose activity change, negative = inhibition, usual class: inhibitors; 390,000 tested, 0.56% active; AID 540317; further: nearly all actives have a fitted effect of over 70% in size
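HP1-beta protein (50 nM final) preincubated 30 min at room temperature with biotinylated H3(1-18)K9me3 peptide (50 nM) in PBS pH 7.4, 0.01% Tween-20, then compound added for 30 min. AlphaScreen streptavidin donor/nickel chelate acceptor beads (10 ug/mL final), 30 min dark, luminescence read.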
JMJD2A Tudor inh: JMJD2A Tudor domain (human) inhibition. 390,000 tested, 4.4% active. Potency, µM (top dose mostly 114 µM), without a hit: at the highest dose activity change, negative = inhibition, usual class: inhibitors. AlphaScreen JMJD2A-Tudor / H3K4me3 peptide binding; further: on the % scale 0 is the no-effect control and ±100 the full control effect; nearly all actives have a fitted effect of over 50% in size
Target sequence (O75164 whole entry, looked up, the tested form may be a part): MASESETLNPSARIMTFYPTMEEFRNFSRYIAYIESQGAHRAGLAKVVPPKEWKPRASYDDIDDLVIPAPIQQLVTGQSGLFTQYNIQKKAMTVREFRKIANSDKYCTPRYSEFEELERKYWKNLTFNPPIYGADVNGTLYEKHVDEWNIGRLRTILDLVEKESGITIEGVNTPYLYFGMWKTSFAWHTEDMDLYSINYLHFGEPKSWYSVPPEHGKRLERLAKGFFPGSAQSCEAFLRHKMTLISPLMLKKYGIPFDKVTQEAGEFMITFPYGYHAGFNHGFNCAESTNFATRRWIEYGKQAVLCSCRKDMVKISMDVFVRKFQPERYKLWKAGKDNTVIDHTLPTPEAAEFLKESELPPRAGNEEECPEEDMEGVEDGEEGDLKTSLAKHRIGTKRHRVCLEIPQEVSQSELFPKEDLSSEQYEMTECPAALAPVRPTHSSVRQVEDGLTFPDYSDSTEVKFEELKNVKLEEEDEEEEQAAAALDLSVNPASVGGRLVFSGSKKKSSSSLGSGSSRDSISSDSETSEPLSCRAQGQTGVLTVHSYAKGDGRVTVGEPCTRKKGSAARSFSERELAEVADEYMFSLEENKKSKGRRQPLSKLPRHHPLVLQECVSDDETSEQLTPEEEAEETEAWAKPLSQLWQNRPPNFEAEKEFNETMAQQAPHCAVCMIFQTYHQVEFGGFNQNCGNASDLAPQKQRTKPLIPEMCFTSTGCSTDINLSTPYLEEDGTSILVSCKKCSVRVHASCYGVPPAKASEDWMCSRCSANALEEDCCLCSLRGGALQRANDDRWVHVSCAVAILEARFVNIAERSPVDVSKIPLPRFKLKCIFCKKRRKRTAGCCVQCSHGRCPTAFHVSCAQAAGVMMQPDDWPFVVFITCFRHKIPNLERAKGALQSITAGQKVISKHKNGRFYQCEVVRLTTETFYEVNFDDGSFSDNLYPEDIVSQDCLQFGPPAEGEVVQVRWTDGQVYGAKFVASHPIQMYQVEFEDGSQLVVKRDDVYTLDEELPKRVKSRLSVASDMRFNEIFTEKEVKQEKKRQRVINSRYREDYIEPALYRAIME
Sfp PPTase inh: inhibitors of Bacillus subtilis Sfp phosphopantetheinyl transferase; Q9F4F7; Biochemical Sfp PPTase activity, qHTS; Potency, µM, inactives show largest response in the series, negative = inhibition, actives largely listed as inhibitors; 310,000 tested, 3.5% active;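 further: the enzyme is Sfp with the accession as filed and its product quenches rhodamine fluorescence; 0% = enzyme reaction without inhibitor and -100% = no enzyme wells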
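Step 1, compound plus 15 nM Sfp-PPTase, 15 min, room temperature. Step 2, add rhodamine-CoA (5 uM) and BHQ-2-YbbR (12.5 uM). Step 3, read 525/598 nm fluorescence at 0 and 30 min.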
G9a block: blocks human histone lysine methyltransferase G9a. G9a H3K9 monomethylation, AlphaScreen, 2 h. Potency, µM (series often up to 102 µM), for the others: top-dose activity, negative = inhibition, most hits filed as inhibitors. 350,000 tested, 8.8% active. AID 504332; further: on the % scale 0 is the no-effect control and ±100 the full control effect; nearly all actives have a fitted effect of over 75% in size
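Methyltransferase reactions run at room temperature for 2 h (20 nM enzyme, 500 nM biotin-H3K9 peptide, 20 uM SAM) after a 15 min compound preincubation; product detected by AlphaScreen beads and anti-H3K9me1 antibody.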
BAZ2B block: inhibitors of human BAZ2B bromodomain; Potency, µM (series often up to 114 µM), for the others: at the top dose activity change, negative = inhibition, usual class: inhibitors; AID 504333; AlphaScreen BAZ2B-H3K14Ac peptide displacement; 360,000 tested, 4.4% active; Q9UIF8; further: on the % scale 0 is the no-effect control and ±100 the full control effect; nearly all actives have a fitted effect of over 60% in size
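BAZ2B (50 nM) with biotin-H3(5-23)K14Ac peptide (50 nM) in PBS pH 7.4, 0.01% Tween-20, preformed 30 min, then compound 30 min at room temperature; top concentration 110uM. AlphaScreen streptavidin donor/nickel chelate acceptor beads (10 ug/mL final), 20 min dark, signal read.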
The depositor's hits bear a star; ? = inconclusive; . = not tested or not shown; [ ] = remark or other dose. The call rests on the fitted dose curve; in most records, active means well fitted curve in the direction sought with a large enough effect; inconclusive means small, poorly fitted or top-dose-only effect, or another doubt; inactive means no such curve, though single readings can be large; an effect the other way counts as inactive or inconclusive. Potency means the concentration at half of the fitted maximal effect.

SMILES	HP1b chromo inh	JMJD2A Tudor inh	Sfp PPTase inh	G9a block	BAZ2B block
Cc1ccccc1-n1nc2c(c1NC(=O)c1ccc(Br)o1)CSC2	-5.0%	?	?	44.7µM*	-37.0%
COc1cccc(C(=O)NC2CC3CCCC(C2)N3CC(=O)Nc2ccc(N(C)C)cc2)c1 (stereo not given)	?	39.8µM*	3.6%	29.0%[0.501 µM]	44.7µM*
COCCN1C(=O)C(=O)/C(=C(/O)c2cccc(OC)c2)C1c1ccncc1 (stereo not given)	5.6%	?	-2.9%	50.1µM*	-16.8%
O=C(Nc1ccc(Cl)cc1)[C@@H]1[C@@H]2C(=O)N(c3ccc(Cl)cc3)C(=O)[C@@H]2[C@H]2C=CC=NN21	-26.4%	?	44.7µM*	?	-38.7%
COc1ccc(C2NC(=O)N(C)C3=C2C(=O)CC(C)(C)C3)cc1OC (stereo not given)	27.3%	-9.7%	8.9%	4.2%[59 µM]	-6.5%
Cn1c(CNS(=O)(=O)c2ccc(F)cc2)n[nH]c1=S	33.6%	11.2µM*	-20.5%	?	-2.0%
COc1ccc(-c2cn3c(C)c(C(=O)Nc4cc(NC(C)=O)ccc4OC)sc3n2)cc1	5.0%	-11.5%	79.4µM*	14.1µM*	-23.1%
O=C(NC1CCCCC1)C12CC3CC(C1)CC(n1cncn1)(C3)C2	32.8%	-15.6%	2.3%	45.2%[12.7 µM]	6.6%
COc1cccc(C(=O)OCC(=O)Nc2sc3c(c2C(N)=O)CCC3)c1O	-1.9%	?	.	?	50.1µM*
O=C1C(=O)c2ccccc2C([O-])=C1[n+]1ccccc1	20.0%	-3.8%	6.8%	-44.3%	-10.2%
C=CCn1c(-c2cc(OC)c(OC)c(OC)c2)n[nH]c1=S	11.3%	6.31µM*	?	?	-4.3%
COc1ccc(S(=O)(=O)NC2CCSc3ccccc32)cc1OC (stereo not given)	10.4%	-25.8%	18.4%	50.1µM*	1.2%
Cc1c(Cl)cccc1-c1ccc(/C=N/n2cnnc2)o1	-3.9%	-35.1%	5.1%	?	?
CCOc1ccc2[nH]c(=O)c(CN(Cc3ccco3)C(CC)c3nnnn3Cc3ccccc3)cc2c1 (stereo not given)	11.7%	-35.2%	?	35.5µM*	1.7%
CC1(C)CC(Cc2nc(=S)[nH][nH]2)C(=O)O1 (stereo not given)	24.4%	50.1µM*	20µM*	1.78µM*	?
S=C(N=Nc1ccccc1)NNc1ccccc1	15.8µM*	25.1µM*	-14.4%	10µM*	35.5µM*
O=C(CCCc1nc2ccccc2s1)Nc1nccs1	22.7%	-10.5%	44.7µM*	39.8µM*	-2.1%
O=S(=O)(c1ccccc1)c1nc(-c2ccccc2Cl)oc1N1CCCCCC1	-0.8%	-29.2%	.	?	-35.1%
CC1Cc2c([nH]c3ccccc23)C2c3ccccc3CN12 (stereo not given)	-7.4%	?	-9.2%	25.1µM*	4.2%
COc1cccc(C2C(C(=O)Nc3ccccc3OC)=C(C)Nc3nc4ccccc4n32)c1 (stereo not given)	39.1%	-26.6%	.	-19.7%[59 µM]	-20.7%
CCCc1ccc(OCC(O)CN2CCN(c3ccccn3)CC2)cc1 (stereo not given)	4.8%	?	11.9%	50.1µM*	?
CC(Sc1nnc(-c2ccc(Cl)cc2Cl)n1Cc1ccccc1)C(=O)Nc1nccs1 (stereo not given)	?	79.4µM*	-0.4%	-37.5%[59 µM]	-7.2%
CCOC(=O)c1ccc(N/C=C/C(=O)c2ccc(OC)c(OC)c2)cc1	31.0%	-7.8%	2.9%	.	5.2%
CCc1ccc2c(c1)c1nnc(NN)nc1n2CC	11.1%	?	-19.9%	?	?
O=C(NCc1n[nH]c(=S)n1-c1ccc(Cl)c(Cl)c1)c1ccc(S(=O)(=O)N2CCOCC2)cc1	27.3%	-21.9%	-20.3%	8.91µM*	-15.9%
SMILES	HP1b chromo inh	JMJD2A Tudor inh	Sfp PPTase inh	G9a block	BAZ2B block
Cc1ccc(S(=O)(=O)c2c(O)c3ccc(C(=O)O)cc3[nH]c2=O)cc1	40.0%	-0.4%	16.6%	?	-2.8%
C=CCSc1nc2sc3c(c2c(=O)n1CC)CCc1ccccc1-3	?	?	1.78µM*	?	6.7%
CCOC(=O)c1ccc2c(c1)C1C=CCC1C(C(=O)O)N2 (stereo not given)	.	.	?	3.16µM*	6.31µM*
O=C1c2ccccc2C(=O)c2c1cccc2N(CCO)CCO	?	?	21.1%	44.7µM*	50.1µM*
O=c1cc(CN2CCN(S(=O)(=O)c3ccccc3[N+](=O)[O-])CC2)nc2sccn12	44.9%	-7.1%	4.3%	39.8µM*	.
Cc1cccc(NCc2ccc([N+](=O)[O-])s2)c1	-19.1%	?	6.3%	44.7µM*	?
Cc1ccc(NC(=O)CS(=O)c2ccccc2N)c(C)c1 (stereo not given)	4.7%	-10.3%	7.6%	39.8µM*	-16.8%
CCCOc1cccc(C(=O)NCCCNC(=O)c2ccccn2)c1	7.5%	-12.5%	-0.2%	.	1.5%
COC(=O)C(C)Sc1ncnc2c1nnn2-c1ccc(F)cc1 (stereo not given)	120.0%	15.6%	5.9%	42.8%	10.4%
Cn1nnc(NC(=S)NC(=O)c2cc(Cl)ccc2Cl)n1	-3.4%	-5.2%	50.1µM*	3.55µM*	?
CCOc1cc(C#N)ccc1OCC(=O)N1CCN(C(=O)c2cccs2)CC1	26.4%	5.7%	.	-6.8%[12.7 µM]	-4.0%
CN(C)/N=C/c1ccc(P(c2ccc(/C=N/N(C)C)o2)c2ccc(/C=N/N(C)C)o2)o1	?	17.8µM*	8.7%	35.5µM*	22.4µM*
CCOc1ccc(N=Nc2ccc(N)cc2N)cc1	.	.	-10.4%	?	.
O=c1oc(-c2ccc([N+](=O)[O-])cc2)nc2ccc(O)cc12	-10.9%	?	-4.0%	39.8µM*	?
NS(=O)(=O)c1ccc(CCNCc2ccccc2OCc2ccc(F)cc2)cc1	-0.3%	-8.0%	-11.9%	16.0%	-13.4%
COc1ccc(Cl)cc1Nc1ncnc2c1c(-c1ccccc1)cn2-c1ccccc1	17.6%	-19.9%	.	10.5%[59 µM]	-1.3%
Cn1c(=O)c(=O)n(C)c2cc(N3CCOCC3)c(NS(=O)(=O)c3ccc(Cl)cc3)cc21	11.7%	-15.0%	.	-44.9%[59 µM]	-22.2%
O=C(Nc1nccs1)C1CC=CC2CCN(Cc3ccc(Cl)c(Cl)c3)C(=O)C21 (stereo not given)	31.1%	-13.1%	17.4%	.	.
Nc1nc(NCc2ccccc2)nc(Nc2cccc(F)c2)c1[N+](=O)[O-]	3.8%	-17.9%	5.5%	1.6%[12.7 µM]	-4.4%
COc1cccc(/C=N/NC(=S)Nc2cccnc2)c1	14.8%	-29.4%	-2.5%	?	-16.4%
Cc1ccc(S(=O)(=O)N2CCN(C(=O)Cc3ccccc3)CC2)cc1C	35.2%	-20.8%	.	?	4.8%
COc1ccc(-n2c(Cc3cccn3C)nnc2SCC(=O)Nc2cccc(C)c2C)cc1	15.0%	?	-10.0%	44.7µM*	?
Cc1cc(NS(=O)(=O)c2ccc(NC(=O)c3ccc(Cl)cc3[N+](=O)[O-])cc2)no1	11.5%	-16.1%	3.1%	-18.7%	-19.4%
CNc1ccc(N=Nc2cccc3ncccc23)cc1	39.8µM*	14.1µM*	.	.	.
COc1ccc(Nc2nc(N)nc(CSc3nc4cc(OC)ccc4s3)n2)cc1	-18.9%	?	.	?	?

Screens: PubChem BioAssay, National Center for Advancing Translational Sciences (NCATS)
